# Reference: PubChem BioAssay (NCI)
# This is part of a sample that, as a whole, favours compounds with a hit. Of some 83,000 tested, about 20% had one in any assay.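 For each line, cells grew in 96-well plates with the test compound present at a single concentration for 48 hours.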 The source made the active and inactive calls. The calls were made as follows: active = growth percent below 10; inactive = the rest.
# Tested on: NCI-H322M lung
# Assay: NCI-60 one-dose screen, 48 h (100 = growth as untreated, 0 = no growth, -100 = all killed)
# Conditions: 10 µM unless noted
row,Compound,growth
1,COc1ccc(CNc2ccc3nc(CCC4CCCCC4)[nH]c3c2)cc1,91.2% (inactive)
2,CC(C)(C)[C@H](OCc1cn([C@H]2C[C@@H](O)[C@@H](CO)O2)c(=O)[nH]c1=O)c1ccc(C#Cc2ccccc2)cc1[N+](=O)[O-],47.6% (inactive)
3,N#C/C(=C\c1cccc2cnccc12)N1N=NC2C=CC=CC21 (centres undefined),67.2% (inactive)
4,Cc1c2cnccc2c(C)c2c1c1cc(C(=O)O)ccc1n2C,-1.54% (active)
5,COCCn1cc(-c2nc(-c3cc4cccnc4n3C)cs2)c2cc(OC)ccc21,26% (inactive)
6,Cc1ccc(S(=O)(=O)N(CCC(=O)O)c2ccccc2)cc1,122% (inactive)
7,C=CN(C(=O)N1CCN(c2cc3c(cc2F)c(=O)c(C(=O)O)cn3C2CC2)CC1)c1nc(-c2ccc(C)cc2)cs1,20.8% (inactive)
8,CCOC(=O)/C(=C/c1ccc([N+](=O)[O-])cc1)C(=O)c1ccccc1,73.5% (inactive)
9,CC(C)C(=O)Nc1ncc(C(=O)NCCN(Cc2ccccc2)C(=O)c2ccc(S(=O)(=O)Nc3ccccc3)cc2)s1,98.9% (inactive)
10,OC1CSSC1Cn1cnc2c(Nc3ccc(F)c(Cl)c3)ncnc21 (centres undefined),74.1% (inactive)
11,CCCCCCCCNc1ncnc2c1ncn2Cc1nnc2c3ccccc3c(Cl)nn12,77.8% (inactive)
12,CN1C(=O)N(C)C2C1NN=c1s/c(=C\c3ccc(F)cc3)c(=O)n12 (centres undefined),53.6% (inactive)
13,COC(=O)c1cc(-c2cc(OC)c(OC)c(OC)c2)[nH]c1N/N=C/c1c(Cl)cccc1Cl,45.3% (inactive)
14,COc1ccc(Nc2nc(Nc3cc(C)[nH]n3)c3cc(OC)c(OC)cc3n2)cc1,-100% [20 µM] (active)
15,CCN1C(=O)N(CC)C2C1NN=c1s/c(=C\c3ccc(F)cc3)c(=O)n12 (centres undefined),44.2% (inactive)
16,CC(C)c1nc(N(C)S(C)(=O)=O)nc(-c2ccc(F)cc2)c1/C=C/C(=O)C[C@@H](O)CC(=O)O,90% (inactive)
17,C=C(C)[C@@H]1CC[C@]2(COCCCNCCCN)CC[C@]3(C)[C@H](CC[C@@H]4[C@@]5(C)CC[C@H](OCCCN)C(C)(C)[C@@H]5CC[C@]43C)[C@@H]12,41.7% (inactive)
18,C=C(C)[C@@H]1CC[C@]2(COC(=O)c3cccnc3)CC[C@]3(C)[C@H](CC[C@@H]4[C@@]5(C)CCCN(C(=O)c6cccnc6)C(C)(C)[C@@H]5CC[C@]43C)[C@@H]12,65.6% (inactive)
19,COc1cccc(C2C(C#N)=C(N)Oc3c2ccc2ccccc32)c1 (centres undefined),41.7% (inactive)
20,C#Cc1cccc(Nc2ncnc3ccc(-c4cnc(Cl)c(NS(C)(=O)=O)c4)cc23)c1,-42.3% (active)
21,CCN1C(=O)N(CC)C2C1NN=c1s/c(=C3\C(=O)N(C)c4ccccc43)c(=O)n12 (centres undefined),48.4% (inactive)
22,O=C(Nc1ncc(Cc2ccccc2)s1)c1ccc2c(c1)OCCO2,50.1% (inactive)
23,COc1cc(/C=C/c2cc(/C=C/c3ccc(O)c(OC)c3)n(C(=O)Nc3ccc(C)cc3C)n2)ccc1O,8.13% (active)
24,CC(C)(C)CC(C)(C)Nc1c(-c2c(O)c3ccccc3oc2=O)nc2sccn12,86.7% (inactive)
25,COc1ccc(Cn2cc3c(c2)-c2oncc2CC3)cc1,89.6% (inactive)

# Tested on: HOP-62 NSCLC
# Assay: as above
# Conditions: 10 µM unless noted
row,Compound,growth
1,O=C(Nc1ccc(Cl)cc1)C1=NCCCCN1,70.7% (inactive)
2,Fc1ccc(/C=C/c2cc(/C=C/c3ccc(F)cc3)n(-c3cc(F)cc(F)c3)n2)cc1,96% (inactive)
3,Nc1n[nH]c2cccc(C#Cc3cccc(C(=O)Nc4ccc(Cl)c(C(F)(F)F)c4)c3)c12,67.5% (inactive)
4,CC/C(=C(/c1ccc(Cl)cc1)c1ccc(OCCN2CCCCCC2)cc1)c1ccccc1,103% (inactive)
5,COC(CCP(=O)(c1ccccc1)c1ccccc1)(C(=O)c1ccccc1)c1ccccc1 (centres undefined),88% (inactive)
6,CC(=O)CC(=O)c1ccccc1.[Cu+2],119% (inactive)
7,CN1CCN(Cc2ccc(NC(=O)c3cncc(C#Cc4cnc(N)c5ccc(C#N)cc45)c3)cc2C(F)(F)F)CC1,2.55% (active)
8,CNC(=O)c1cc(Oc2ccc3nc(NC(=O)NC(C)C)sc3c2)ccn1,75.6% (inactive)
9,N/C(=N\c1nc2ccccc2s1)NC(=O)Nc1ccccc1,30% (inactive)
10,CCOC(=O)/C(=C\c1ccccc1Cl)P(=O)(OCC)OCC,118% (inactive)
11,O=C(/C=C/c1ccc(Cl)cc1)c1ccc(-n2cc(CN3CCN(c4cc5c(cc4F)c(=O)c(C(=O)O)cn5C4CC4)CC3)nn2)cc1,85.5% (inactive)
12,COc1cc2cc(Oc3ccc(NC(=O)Nc4ccc(Cl)c(Cl)c4)cc3)c(C)nc2cc1OCCN1CCCCC1,107% (inactive)
13,CCN(CC)CCN1C(=O)c2c(c(C)c3c(oc4cc(OC)ccc43)c2C)C1=O,95.9% (inactive)
14,Cn1ncc(CC(=O)O)c1-n1nnc2cc(Cl)ccc2c1=O,105% (inactive)
15,COc1ccc(CNc2ccc3nc(CCC4CCCCC4)[nH]c3c2)cc1,75.8% (inactive)
16,CC(C)(C)[C@H](OCc1cn([C@H]2C[C@@H](O)[C@@H](CO)O2)c(=O)[nH]c1=O)c1ccc(C#Cc2ccccc2)cc1[N+](=O)[O-],86% (inactive)
17,N#C/C(=C\c1cccc2cnccc12)N1N=NC2C=CC=CC21 (centres undefined),79.9% (inactive)
18,Cc1c2cnccc2c(C)c2c1c1cc(C(=O)O)ccc1n2C,-8.17% (active)
19,COCCn1cc(-c2nc(-c3cc4cccnc4n3C)cs2)c2cc(OC)ccc21,47.2% (inactive)
20,Cc1ccc(S(=O)(=O)N(CCC(=O)O)c2ccccc2)cc1,96.2% (inactive)

row,Compound,growth
1,C=CN(C(=O)N1CCN(c2cc3c(cc2F)c(=O)c(C(=O)O)cn3C2CC2)CC1)c1nc(-c2ccc(C)cc2)cs1,17.9% (inactive)
2,CCOC(=O)/C(=C/c1ccc([N+](=O)[O-])cc1)C(=O)c1ccccc1,76.5% (inactive)
3,CC(C)C(=O)Nc1ncc(C(=O)NCCN(Cc2ccccc2)C(=O)c2ccc(S(=O)(=O)Nc3ccccc3)cc2)s1,94.3% (inactive)
4,OC1CSSC1Cn1cnc2c(Nc3ccc(F)c(Cl)c3)ncnc21 (centres undefined),93.2% (inactive)
5,CCCCCCCCNc1ncnc2c1ncn2Cc1nnc2c3ccccc3c(Cl)nn12,54.3% (inactive)
6,CN1C(=O)N(C)C2C1NN=c1s/c(=C\c3ccc(F)cc3)c(=O)n12 (centres undefined),46.7% (inactive)
7,COC(=O)c1cc(-c2cc(OC)c(OC)c(OC)c2)[nH]c1N/N=C/c1c(Cl)cccc1Cl,-43.9% (active)
8,COc1ccc(Nc2nc(Nc3cc(C)[nH]n3)c3cc(OC)c(OC)cc3n2)cc1,-73.3% [20 µM] (active)
9,CCN1C(=O)N(CC)C2C1NN=c1s/c(=C\c3ccc(F)cc3)c(=O)n12 (centres undefined),39.3% (inactive)
10,CC(C)c1nc(N(C)S(C)(=O)=O)nc(-c2ccc(F)cc2)c1/C=C/C(=O)C[C@@H](O)CC(=O)O,95.8% (inactive)
11,C=C(C)[C@@H]1CC[C@]2(COCCCNCCCN)CC[C@]3(C)[C@H](CC[C@@H]4[C@@]5(C)CC[C@H](OCCCN)C(C)(C)[C@@H]5CC[C@]43C)[C@@H]12,-59.1% (active)
12,C=C(C)[C@@H]1CC[C@]2(COC(=O)c3cccnc3)CC[C@]3(C)[C@H](CC[C@@H]4[C@@]5(C)CCCN(C(=O)c6cccnc6)C(C)(C)[C@@H]5CC[C@]43C)[C@@H]12,61% (inactive)
13,COc1cccc(C2C(C#N)=C(N)Oc3c2ccc2ccccc32)c1 (centres undefined),39.6% (inactive)
14,C#Cc1cccc(Nc2ncnc3ccc(-c4cnc(Cl)c(NS(C)(=O)=O)c4)cc23)c1,3.57% (active)
15,CCN1C(=O)N(CC)C2C1NN=c1s/c(=C3\C(=O)N(C)c4ccccc43)c(=O)n12 (centres undefined),29.8% (inactive)
16,O=C(Nc1ncc(Cc2ccccc2)s1)c1ccc2c(c1)OCCO2,25.5% (inactive)
17,COc1cc(/C=C/c2cc(/C=C/c3ccc(O)c(OC)c3)n(C(=O)Nc3ccc(C)cc3C)n2)ccc1O,-35.7% (active)
18,CC(C)(C)CC(C)(C)Nc1c(-c2c(O)c3ccccc3oc2=O)nc2sccn12,85% (inactive)
19,COc1ccc(Cn2cc3c(c2)-c2oncc2CC3)cc1,58.8% (inactive)
